RGS16-Gao = modulators of RGS16 binding to Galphao, primary screen, biochemical, human proteins, multiplexed bead flow cytometry. binding response (% of control), % at 10 µM. 220,000 tested, 0.38% active. bead-based flow cytometry RGS16-Galphao binding, fluorescence; actives lie on both sides. Regulator of G-protein signaling 16 (Homo sapiens) + Guanine nucleotide-binding protein …; call rule not given here;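 further: Galphao activated by GDP with aluminum fluoride before binding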
RGS8-Gao = RGS8-Galphao binding modulators, primary screen, biochemical, multiplexed bead flow cytometry; Guanine nucleotide-binding protein G(o) subunit alpha (Homo sapiens), P09471; actives lie on both sides; response (percent of control binding), % at 10 µM; 220,000 tested, 0.34% active; AID 1423, 2008; in the data active means response below about 60% or above about 140%; inactive means in between;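 further: Galphao activated as the GDP aluminium fluoride complex binding bead-coupled RGS8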
Target sequence (P09471 whole entry, looked up): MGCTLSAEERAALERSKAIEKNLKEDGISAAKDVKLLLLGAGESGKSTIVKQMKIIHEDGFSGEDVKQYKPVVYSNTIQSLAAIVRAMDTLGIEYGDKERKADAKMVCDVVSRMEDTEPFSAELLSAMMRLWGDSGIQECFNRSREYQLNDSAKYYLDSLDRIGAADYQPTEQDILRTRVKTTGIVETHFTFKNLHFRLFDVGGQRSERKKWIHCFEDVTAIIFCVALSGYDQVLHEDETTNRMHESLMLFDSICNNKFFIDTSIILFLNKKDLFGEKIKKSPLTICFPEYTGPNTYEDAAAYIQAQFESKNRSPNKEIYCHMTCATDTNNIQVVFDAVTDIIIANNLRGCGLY
RGS4-Gao reg = modulators of RGS4 binding to Galphao, primary screen, biochemical, multiplexed bead flow cytometry. actives lie on both sides. Guanine nucleotide-binding protein G(o) subunit alpha (Homo sapiens), P09471. 220,000 tested, 0.33% active. AID 1415, 2008. binding response (% of control), % at 10 µM; in the data active means binding response below about 49% or above about 150%; inactive means in between;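 further: fluorescent Galphao activated with aluminum fluoride binding bead-coupled RGS4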
RGS7-Gao reg = RGS7-Galphao binding modulators, primary screen, biochemical, multiplexed bead flow cytometry. Guanine nucleotide-binding protein G(o) subunit alpha (Homo sapiens), P09471. actives lie on both sides. binding response (% of control), % at 10 µM. 220,000 tested, 0.35% active. AID 1439, 2008; in the data active means binding response below about 49% or above about 150%; inconclusive means no clear call, values can overlap the other calls; inactive means in between;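 further: fluorescent Galphao held in activated GDP-AlF4 state binding bead-coupled RGS7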
GSH fluor = compound fluorescence on glutathione beads, profiling panel, artefact control, biophysical, 488/530 nm, flow cytometry | fluorescence (KMESF) at 10 µM | GSH beads flow cytometry, compound fluorescence 488/530 nm; hits give high values | AID 1776, 2009 | 190,000 tested, 0.25% active; in the data active means fluorescence above about 89;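 further: glutathione beads carrying GST-tagged Bcl family fusion proteins plus one bare bead set; values are compound well signal with DMSO vehicle wells as background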
Avidin fluor = green autofluorescence of compounds with avidin beads – biophysical, 488/530 nm, flow cytometry, artefact control, profiling panel. compound fluorescence 488/530 nm; hits give high values. fluorescence (KMESF) at 10 µM. 220,000 tested, 0.38% active. AID 1775, 2009; in the data active means fluorescence above about 47
* marks the source's active call; other numbers are inactive results; [ ] = another dose, or the depositor's remark. The list is not random: actives were taken first. Their share in the collection is about 1.2%.

Screening CCOc1ccccc1OCCCC(=O)N1CCN(S(=O)(=O)c2ccc(C)cc2)CC1 returned RGS16-Gao 116.0, RGS8-Gao 107.2, RGS4-Gao reg 108.0, RGS7-Gao reg 107.5, GSH fluor 256* and Avidin fluor 9.
`CCOc1ccc(C(=O)/C=C/c2cc(OC)c(OC)c(OC)c2)cc1` gave RGS16-Gao 100.8, RGS8-Gao 99.9, RGS4-Gao reg 101.7, RGS7-Gao reg inconclusive, GSH fluor 20 and Avidin fluor 9.
`c1cc2c(cc1Nc1nc(-c3ccc4c(c3)OCO4)cs1)OCCO2` gave RGS16-Gao 95.5, RGS8-Gao 95.9, RGS4-Gao reg 92.9, RGS7-Gao reg 93.0, GSH fluor 13 and Avidin fluor 33.
`CCNC(=S)N(Cc1cccs1)Cc1cc2cc(OCC)ccc2[nH]c1=O` gave RGS16-Gao 143.0, RGS8-Gao 100.2, RGS4-Gao reg 126.2, RGS7-Gao reg 130.8, GSH fluor 239* and Avidin fluor 41.
For CCc1ccc[n+](-c2nc3ccccc3nc2C(=C=[N-])C#N)c1 the results were RGS16-Gao 88.1, RGS8-Gao 95.8, RGS4-Gao reg 94.3, RGS7-Gao reg inconclusive and Avidin fluor 7.
CC(C)(C)n1nnnc1SCC(=O)Nc1nn(-c2ccccc2)nc1C(N)=O was read as RGS16-Gao 109.4, RGS8-Gao 102.1, RGS4-Gao reg 99.0, RGS7-Gao reg 97.5, GSH fluor 7 and Avidin fluor 20.
COc1ccc(OC)c2sc(NC(=O)C3=COCCO3)nc12 was read as RGS16-Gao 101.7, RGS8-Gao 102.2, RGS4-Gao reg 104.4, RGS7-Gao reg 105.2, GSH fluor 25 and Avidin fluor 7.
For O=C(O/N=C1\CCS(=O)(=O)c2sccc21)c1ccccc1 the results were RGS16-Gao 110.2, RGS8-Gao 104.8, RGS4-Gao reg 103.3, RGS7-Gao reg 106.6, GSH fluor 16 and Avidin fluor 51*.
Screening CCOC(=O)CN(C(=O)CSc1nnc2c(n1)[nH]c1c(C)cc(C)cc12)c1ccccc1 returned RGS16-Gao 111.4, RGS8-Gao 104.8, RGS4-Gao reg 108.6, RGS7-Gao reg 105.0, GSH fluor 257* and Avidin fluor 7.
Screening CCOc1ccc2nc3c(cc2c1)CN(CCOC)C(=NC)S3 returned RGS16-Gao 107.8, RGS8-Gao 99.6, RGS4-Gao reg 99.4, RGS7-Gao reg 105.1, GSH fluor 114* and Avidin fluor 5.
COc1ccc(OC)c(NC(=O)COC(=O)c2ccc(S(=O)(=O)N3CCOCC3)cc2)c1 was read as RGS16-Gao 102.1, RGS8-Gao 100.0, RGS4-Gao reg 98.8, RGS7-Gao reg 98.7, GSH fluor 276* and Avidin fluor 7.
Cc1ccc(-n2c(C)c([N+](=O)[O-])c3ccc(O)c(CN(C)C)c32)cc1 was read as RGS16-Gao 104.6, RGS8-Gao 103.0, RGS4-Gao reg 104.3, RGS7-Gao reg 105.3, GSH fluor 12 and Avidin fluor 8.
Screening COc1ccc(C2CC(c3ccc(Br)cc3)Nc3nc(N)nn32)cc1 (centres undefined) returned RGS16-Gao 105.7, RGS8-Gao 101.7, RGS4-Gao reg 103.5, RGS7-Gao reg 99.5, GSH fluor 20 and Avidin fluor 13.
`CN(c1ccccc1)c1ccc(/C=N/N2CCOCC2)cc1` gave RGS16-Gao 104.5, RGS8-Gao 101.0, RGS4-Gao reg 99.6, RGS7-Gao reg 102.8, GSH fluor 14 and Avidin fluor 14.
Screening O=C(C1CCN(S(=O)(=O)N2CCC3(CC2)OCCO3)CC1)N1CCC(Cc2ccccc2)CC1 returned RGS16-Gao 526.2*[activator], RGS8-Gao 116.6, RGS4-Gao reg 387.4*[activator], RGS7-Gao reg 298.1*[activator], GSH fluor 28 and Avidin fluor 233*.
Screening COc1ccc(CCNS(=O)(=O)c2cc(C(=O)O)c(Cl)cc2Cl)cc1 returned RGS16-Gao 106.0, RGS8-Gao 102.5, RGS4-Gao reg 103.4, RGS7-Gao reg 105.5, GSH fluor 22 and Avidin fluor 11.
